The nature of experiment [1]: qHTS assay to identify small molecule antagonists of the estrogen related receptor (ERR) signaling pathway from Tox21 library - cell viability counter screen (AID 1224834). Also: nearly all actives have a fitted effect of over 30% in size. Also: potency is read from the fitted curve at half-maximal effect. In a few lines: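 Cytotoxicity of test substances is gauged in the same ERR cells used for the antagonist screen, after 17.5 h of compound treatment at 37 C, by CellTiter-Fluor fluorescence measured after 30 min.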
(Quantitative high-throughput screening tests each substance at several concentrations.)

Experiment [2] deals with Luciferin 4-monooxygenase (Photinus pyralis) (UniProt P08659). In words: qHTS assay to identify small molecule inhibitors of firefly luciferase (AID 1224835). Also: % is scaled to controls: 0 for no effect and ±100 for the full control effect; nearly all actives have a fitted effect of over 25% in size. In a few lines: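 Biochemical qHTS: compounds run as interplate titrations against purified firefly enzyme, with D-luciferin and ATP each at its KM concentration. Light output recorded by CCD imaging.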
Luciferin 4-monooxygenase (Photinus pyralis), sequence (P08659 whole entry, looked up): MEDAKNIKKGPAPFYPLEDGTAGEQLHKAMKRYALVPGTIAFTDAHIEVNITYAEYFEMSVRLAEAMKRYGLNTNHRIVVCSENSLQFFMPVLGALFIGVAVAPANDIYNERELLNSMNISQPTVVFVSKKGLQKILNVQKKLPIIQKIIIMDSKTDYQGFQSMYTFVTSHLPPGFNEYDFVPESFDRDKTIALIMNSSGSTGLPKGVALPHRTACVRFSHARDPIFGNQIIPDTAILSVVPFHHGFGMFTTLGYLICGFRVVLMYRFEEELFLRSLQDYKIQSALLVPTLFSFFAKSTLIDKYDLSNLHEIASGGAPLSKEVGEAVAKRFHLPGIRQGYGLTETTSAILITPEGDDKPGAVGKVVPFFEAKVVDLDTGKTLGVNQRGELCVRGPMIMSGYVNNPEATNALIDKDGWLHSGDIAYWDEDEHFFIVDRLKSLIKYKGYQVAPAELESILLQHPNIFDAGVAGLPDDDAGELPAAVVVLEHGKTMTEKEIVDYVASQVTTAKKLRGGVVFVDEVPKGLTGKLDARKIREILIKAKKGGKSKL
A short description of experiment [3]: qHTS assay to identify small molecule agonists of the constitutive androstane receptor (CAR) signaling pathway - cell viability counter screen (AID 1224836). Also: nearly all actives have a fitted effect of over 45% in size. Also: potency is read from the fitted curve at half-maximal effect. In a few lines:
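Double-stable HepG2 hepatoma cells (hCAR plus CYP2B6-2.2kb) are treated for 23 h at 37 C with test compounds in 15-point concentration series. PK11195 at 0.75 uM final is co-added. Cell viability is quantified by CellTiter-Fluor.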

Experiment [4] is described as follows: qHTS assay to identify small molecule antagonists of the constitutive androstane receptor (CAR) signaling pathway - cell viability counter screen (AID 1224837). Also: nearly all actives have a fitted effect of over 45% in size. Also: potency is read from the fitted curve at half-maximal effect. An outline of the steps:
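Multiplexed cytotoxicity read-out for the CAR antagonist screen: double-stable HepG2-CYP2B6-hCAR cells co-treated with 50 nM CITCO (final) and compound over 15 concentrations, incubated 23 hr, then assessed by CellTiter-Fluor fluorescence.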

Experiment [5] can be described thus: qHTS assay to identify small molecule antagonists of the estrogen related receptor signaling pathway with the pleiotropic PPARgamma coactivator (PGC) from Tox21 10K library - cell viability counter screen (AID 1224840; active = well fitted cell-killing curve with a large enough effect in the repeat runs, not every such curve was filed as active; also: nearly all actives have a fitted effect of over 40% in size; also: potency is read from the fitted curve at half-maximal effect). An outline of the steps: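 Step one, plate 2,000 PGC/ERR cells per well; step two, incubate 6 h at 37 C/5% CO2; step three, pin-transfer compounds; step four, incubate 17.5 h; step five, add CellTiter-Fluor and read fluorescence after 30 min.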

Experiment [6] has as its target Thyrotropin receptor (Homo sapiens) (UniProt P16473). In words: qHTS assay to identify small molecule agonists of the thyroid stimulating hormone receptor (TSHR) signaling pathway (AID 1224843; calls by dose curve; also: % is scaled to controls: 0 for no effect and ±100 for the full control effect; nearly all actives have a fitted effect of over 45% in size). An outline of the steps: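 Steps: seed 800 TSHR-HEK293 cells per well; add test compound and hold 30 min at ambient temperature; dispense cAMP-d2 then anti-cAMP cryptate; incubate 1 h at ambient; measure fluorescence intensity.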

Experiment [7] in a line: qHTS assay to identify small molecule agonists of the hypoxia (HIF-1) signaling pathway - cell viability counter screen (AID 1224844; calls by dose curve; also: nearly all actives have a fitted effect of over 50% in size; also: potency is read from the fitted curve at half-maximal effect). An outline of the steps:
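Tox21 10K compounds were added to HRE-bla ME-180 cells (0.5% dialyzed FBS) and incubated 17 hrs at 37C; ATP-based CellTiter-Glo luminescence then reported cell viability in the same wells.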

Experiment [8] in a line: qHTS assay to identify small molecule agonists of H2AX (AID 1224845; active = well fitted activation curve with a large enough effect in the signal ratio in the repeat runs, not every such curve was filed as active; the % refers to the signal ratio; also: % is scaled to controls: 0 for no effect and ±100 for the full control effect). An outline of the steps: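 Wild-type CHO-K1 cells, plated overnight, exposed 3hr at 37C to 15 concentrations (0.76% DMSO final). Lysed, then HTRF anti-pH2AX (S139) cryptate and anti-H2AX-d2 antibodies, 24 hr room temperature; 665/620 nm emission read.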
The nature of experiment [9]: qHTS assay to identify small molecule agonists of the hypoxia (HIF-1) signaling pathway (AID 1224846; active = well fitted activation curve with a large enough effect in the signal ratio in the repeat runs, not every such curve was filed as active; the % refers to the signal ratio; also: % is scaled to controls: 0 for no effect and ±100 for the full control effect). In a few lines: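 Steps: seed ME-180 HRE-bla cells (2,000/well, 0.5% dialyzed FBS); incubate 5 hrs at 37C; pin-transfer compounds or DMSO; incubate 17 hrs; add LiveBLAzer B/G substrate CCF4-AM; measure reporter activation by FRET.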
Experiment [10] in a line: qHTS assay to identify small molecule agonists of H2AX - cell viability counter screen (AID 1224847; calls by dose curve; also: nearly all actives have a fitted effect of over 30% in size; also: potency is read from the fitted curve at half-maximal effect). An outline of the steps: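 For this counter screen, overnight-attached CHO-K1 cells received test compounds (15 concentrations, 0.76% DMSO final); 3 hr later at 37C, CellTiter-Glo reagent was added and luminescence recorded after 30 min at room temperature.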
A short description of experiment [11]: qHTS RealTime-Glo MT Cell Viability Assay in HepG2 cells - 24 hour (AID 1224867). Also: nearly all actives have a fitted effect of over 50% in size. Also: potency is read from the fitted curve at half-maximal effect. In a few lines: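 Viability was tracked continuously by NanoLuc luminescence from prosubstrate reduced by living HepG2 cells, at successive time points over 40 h of compound exposure. Cells with reagent were preincubated 5 h at 37 °C before compound addition.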
Experiment [12] in a line: qHTS RealTime-Glo MT Cell Viability Assay in HEK293 cells - 32 hour (AID 1224868). Also: top concentration of the series differs between compounds; % is scaled to controls: 0 for no effect and ±100 for the full control effect; nearly all actives have a fitted effect of over 50% in size. In a few lines: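 Viability tracked continuously by luminescence as live cells reduce a prosubstrate for NanoLuc; HEK293 cells preincubated 5 h, compound-treated at 37 C, and read at 0, 8, 16, 24, 32 and 40 h.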
The nature of experiment [13]: A CellTox Green Cytotoxicity Assay to monitor cytotoxicity in HEK293 cells - 0 hour (AID 1224869). Also: % is scaled to controls: 0 for no effect and ±100 for the full control effect; nearly all actives have a fitted effect of over 50% in size. In a few lines:
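Cytotoxicity was tracked continuously in HEK293 cells by a DNA-binding dye excluded from viable cells. Compounds were transferred in DMSO 5 h after seeding; fluorescence was recorded at intervals up to 40 h.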

Experiment [14] can be described thus: qHTS RealTime-Glo MT Cell Viability Assay in HepG2 cells - 40 hour (AID 1224870). An outline of the steps:
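HepG2 cells (600/well) mixed with RealTime-Glo MT reagent, settled 5 h at 37 C/5% CO2 before compound addition. Nonlytic NanoLuc luminescence from viable-cell prosubstrate reduction read repeatedly during 40 h treatment at 37 C.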

The nature of experiment [15]: qHTS assay to identify small molecule antagonists of the estrogen related receptor (ERR) signaling pathway from Tox21 library (AID 1224848). In a few lines:
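Luminescent reporter read-out (ONE-Glo) from NTP's ERR cell line after 18 h treatment at 37 C with DMSO-dissolved Tox21 compounds; cells pre-plated 6 h beforehand at 2,000 per well.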

The nature of experiment [16]: qHTS assay to identify small molecule agonists of the estrogen related receptor (ERR) signaling pathway from Tox21 library (AID 1224849; calls by dose curve; also: % is scaled to controls: 0 for no effect and ±100 for the full control effect; nearly all actives have a fitted effect of over 15% in size). The conditions noted are these: ERR reporter cell line, ONE-Glo luciferase, 18 h; at 92.4 µM (top of the series) unless noted. In a few lines: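 Agonist signal is luciferase luminescence from an ERR reporter cell line treated 18 h at 37 C with DMSO-dissolved compounds, read 30 min after ONE-Glo addition at room temperature.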

In experiment [17] the target is Nuclear receptor subfamily 1 group I member 3 (Homo sapiens) (UniProt Q14994). Nature of the experiment: qHTS assay to identify small molecule antagonists of the constitutive androstane receptor (CAR) signaling pathway (AID 1224838). Also: % is scaled to controls: 0 for no effect and ±100 for the full control effect; nearly all actives have a fitted effect of over 40% in size. An outline of the steps: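 Compounds were titrated across 15 concentrations onto HepG2 cells double-stably expressing hCAR and a CYP2B6-2.2kb reporter, together with 50 nM CITCO (final). After 24 h at 37 C, luciferase activity was measured by luminescence.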
Nuclear receptor subfamily 1 group I member 3 (Homo sapiens), sequence (Q14994 whole entry, looked up): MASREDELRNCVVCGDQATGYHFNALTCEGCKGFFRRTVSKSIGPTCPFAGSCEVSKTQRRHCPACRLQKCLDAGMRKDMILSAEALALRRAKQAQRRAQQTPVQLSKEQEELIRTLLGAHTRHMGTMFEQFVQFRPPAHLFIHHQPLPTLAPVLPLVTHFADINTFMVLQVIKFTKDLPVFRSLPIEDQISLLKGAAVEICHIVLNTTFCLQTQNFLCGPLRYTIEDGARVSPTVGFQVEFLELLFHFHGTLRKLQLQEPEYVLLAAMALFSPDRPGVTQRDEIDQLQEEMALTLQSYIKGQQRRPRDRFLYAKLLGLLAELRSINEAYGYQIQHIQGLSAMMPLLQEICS

Experiment [18] shares this target. Nature of the experiment: qHTS assay to identify small molecule agonists of the constitutive androstane receptor (CAR) signaling pathway (AID 1224839). Also: nearly all actives have a fitted effect of over 15% in size. Also: potency is read from the fitted curve at half-maximal effect. As to activation: % is scaled to controls: 0 for no effect and ±100 for the full control effect. An outline of the steps:
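Readout: firefly luciferase luminescence via ONE-Glo. System: HepG2 double-stable for hCAR and CYP2B6-2.2kb. Conditions: 15-point compound titration, PK11195 at 0.75 uM final, 24 h incubation.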

The nature of experiment [19]: qHTS assay to identify small molecule agonists of the estrogen related receptor signaling pathway with the pleiotropic PPARgamma coactivator (PGC) from Tox21 10K library (AID 1224842). Also: % is scaled to controls: 0 for no effect and ±100 for the full control effect; nearly all actives have a fitted effect of over 15% in size. An outline of the steps: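 PGC/ERR reporter cell line, 2,000 cells per well, incubated 6 h at 37 C before 23 nL compound in DMSO was added. After 18 h at 37 C, One-Glo luminescence read following 30 min at room temperature.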

Values without a mark were called inactive. Inconclusive results are not listed. The source made the active and inactive calls. Unless noted, calls follow the shape of the dose curve; as a rule, active = well fitted curve in the direction sought with a large enough effect in the repeat runs; inconclusive = weak or mixed curves; inactive = no such curve, though single readings can be large; an effect the other way counts as inactive or inconclusive.

Thyrotropin receptor (Homo sapiens), sequence (P16473 whole entry, looked up): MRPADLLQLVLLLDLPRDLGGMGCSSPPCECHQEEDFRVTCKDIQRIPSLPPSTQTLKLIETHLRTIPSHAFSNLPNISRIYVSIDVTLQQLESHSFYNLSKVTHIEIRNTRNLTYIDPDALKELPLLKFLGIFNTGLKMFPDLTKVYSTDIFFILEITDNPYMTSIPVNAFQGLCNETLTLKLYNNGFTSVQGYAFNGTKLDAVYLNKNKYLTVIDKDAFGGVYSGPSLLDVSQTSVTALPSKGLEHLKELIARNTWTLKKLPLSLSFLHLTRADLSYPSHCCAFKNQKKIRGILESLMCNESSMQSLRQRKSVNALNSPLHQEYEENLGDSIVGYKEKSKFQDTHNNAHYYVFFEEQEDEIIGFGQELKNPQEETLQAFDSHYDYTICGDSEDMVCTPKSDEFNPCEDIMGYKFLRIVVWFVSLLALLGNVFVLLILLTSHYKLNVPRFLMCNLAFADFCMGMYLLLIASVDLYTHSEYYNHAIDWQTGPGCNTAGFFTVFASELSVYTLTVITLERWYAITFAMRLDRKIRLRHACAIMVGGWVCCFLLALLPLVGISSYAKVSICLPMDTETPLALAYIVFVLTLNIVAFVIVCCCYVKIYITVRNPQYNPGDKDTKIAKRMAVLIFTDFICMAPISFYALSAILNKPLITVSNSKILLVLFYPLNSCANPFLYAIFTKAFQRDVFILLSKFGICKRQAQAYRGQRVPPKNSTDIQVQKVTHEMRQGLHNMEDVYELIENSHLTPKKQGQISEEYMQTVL

As for `COc1ccc([N+](=O)[O-])cc1O`, the Potency result in [1], in experiment [2], in experiment [3], in experiment [4], in [5] and in [6] was “inactive” each time. The Potency result in experiment [7], in [8], in experiment [10], in experiment [11], in [12] and in [13] was “inactive” each time. Also, the Potency entry in experiment [14] is “inactive”. Besides, in experiment [9], the outcome was inactive.
For the compound `CCCCN(CCCC)C(=S)[S-].CCCCN(CCCC)C(=S)[S-].[Zn+2]`, the Potency is 15.3 µM (active) in experiment [1]; 21.7 µM (active) in [3]; 21.7 µM (active) in experiment [4]; 13.7 µM (active) in experiment [5]; 15.5 µM (active) in experiment [7]; 80 µM (active) in experiment [10]. The Potency in [15] is 12.2 µM (active); in experiment [11] it was 34.7 µM (active). Further, the Potency result in experiment [2] and in experiment [8] was “inactive” each time. For the same compound, in experiment [16], the activity change, positive = activation was -74.5%.
As to `CCCCCCCCCCCCCN1CC(C)OC(C)C1` (stereo unspecified), the Potency result in experiment [1], in [2], in experiment [3], in experiment [4], in experiment [5] and in [6] was “inactive” each time. Moreover, the Potency entry in experiment [7], in experiment [8], in experiment [10], in experiment [11], in experiment [12] and in experiment [13] was “inactive” each time. Further, the compound was called inactive in experiment [9].
Take `O=[N+]([O-])c1cc(Cl)ccc1Cl`: the Potency result in experiment [1], in experiment [2], in [3], in [17], in experiment [18] and in experiment [5] was “inactive” in each case. The Potency entry in [6], in experiment [7], in experiment [8], in experiment [10], in experiment [11] and in experiment [12] was “inactive” throughout. The Potency result in [13] and in experiment [14] was “inactive” in each case. Further, the result in experiment [9] was inactive.
On to `COc1ccc(OC)c(C=O)c1`, for which the Potency entry in experiment [1], in experiment [2], in experiment [3], in experiment [4], in experiment [5] and in experiment [7] was “inactive” in each case. In addition, the Potency entry in experiment [8], in experiment [10], in [11] and in [14] was “inactive” throughout. In experiment [9], the call was inactive.
As to `N#CC(Cl)Cl`, the Potency result in experiment [1], in experiment [2], in experiment [3], in [4], in experiment [5] and in [19] was “inactive” in each case. The Potency result in experiment [6], in [8], in experiment [11] and in experiment [13] was “inactive” throughout. Besides, the activity change, positive = activation in experiment [16] is -30.9%.
With `NNC(=O)c1ccccc1`, the Potency entry in experiment [1], in experiment [2], in [3], in experiment [17], in experiment [5] and in experiment [6] was “inactive” throughout. For the same compound, the Potency entry in experiment [7], in [8], in experiment [10], in experiment [11], in [12] and in experiment [14] was “inactive” throughout. The Potency in experiment [18] was 62.8 µM (active). In addition, in experiment [9], the outcome was inactive.
For the compound `COS(=O)(=O)c1ccc(C)cc1`, the Potency result in experiment [1], in [2], in [3], in experiment [4], in [5] and in experiment [6] was “inactive” throughout. Also, the Potency result in experiment [8], in experiment [10], in experiment [11], in experiment [13] and in experiment [14] was “inactive” in each case. In addition, the call in experiment [9] was inactive.

These data come from PubChem BioAssay (Tox21).
